{"source": "PubChem BioAssay AID1700", "about": "(The Scripps Research Institute Molecular Screening Center, 2009)", "note": "The whole screen tested about 290,000 compounds, of which about 670 (0.23%) were called active. For the sample, actives were picked, then their nearest neighbours and some compounds at random. Values without a mark were called inactive.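 The calls were made as follows: active = inhibition above a per-plate limit of that plate's mean compound inhibition plus 3 SD (cut at about 60% in these data); inactive = the rest.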", "data": [{"assay": "suppression of KLF5 promoter-driven luciferase – DLD-1 cells, luminescence, primary screen (AID 1700);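 also: 0% = DMSO wells and 100% = LY294002 at 200 µM; higher means less KLF5 promoter-driven luciferase light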", "settings": "DLD-1 KLF5 promoter-luciferase reporter, at 5 µM, stronger effect = higher value", "values": [{"smiles": "CSc1ccc(/C=N\\NC(=O)COc2ccc(Cl)cc2Br)cc1", "inhibition": "-9.23%"}, {"smiles": "O=c1c2ccccc2nc2n1C1(CCCCC1)Cc1ccccc1-2", "inhibition": "-22.6%"}, {"smiles": "CC(=O)c1ccc(N2Cc3ccccc3C2)cc1", "inhibition": "-125%"}, {"smiles": "COc1cccc(/C=N/NC(=O)c2[nH]nc3c2CCc2ccccc2-3)c1O", "inhibition": "5.06%"}, {"smiles": "Cc1ccc(C)c(N2CCN(C(=O)CCCn3c(=O)c4cccn4c4cccnc43)CC2)c1", "inhibition": "5.08%"}, {"smiles": "COc1ccc(S(=O)(=O)n2nc(C)c(S(=O)(=O)N3CCOCC3)c2C)cc1", "inhibition": "-33.4%"}, {"smiles": "O=C(NCC1CCCO1)c1cc2c([nH]c3ccccc32)c(-c2ccc(F)cc2)n1", "note": "(configuration not stated)", "inhibition": "12.1%"}, {"smiles": "COC(=O)c1cccc(C(=O)N2CCCC(Nc3ccc4c(c3)OCCO4)C2)c1", "note": "(configuration not stated)", "inhibition": "-10.2%"}, {"smiles": "O=C(CCn1nnnc1CN1CCOCC1)N1CCC(c2ccccc2Cl)C1", "note": "(configuration not stated)", "inhibition": "-1.39%"}, {"smiles": "COc1cc(/C=N/Nc2nn3cnnc3c3ccccc23)cc(OC)c1OC", "inhibition": "-22.6%"}, {"smiles": "O=S(=O)(c1cc(Cl)ccc1Cl)N1CCN(Cc2ccco2)CC1", "inhibition": "-4.75%"}, {"smiles": "CCOC(=O)c1sc(NC(=O)c2ccncc2)nc1C", "inhibition": "-25.1%"}, {"smiles": "Cc1nnc(N/N=C/c2ccccn2)[nH]c1=O", "inhibition": "2.56%"}, {"smiles": "Cc1nn2c(c1-c1ccccc1)N=C(c1ccco1)CC2c1ccccc1", "note": "(configuration not stated)", "inhibition": "-26.4%"}, {"smiles": "C[C@@H]1C[C@@H]2O[C@H]2/C=C\\C=C\\C(=O)Cc2c(Cl)c(O)cc(O)c2C(=O)O1", "inhibition": "64.1% (active)"}, {"smiles": "C/C(=N\\Nc1nncc2ccccc12)c1ccc(Cl)c([N+](=O)[O-])c1", "inhibition": "-127%"}, {"smiles": "CC(C)Oc1ccc(/C=N/NC(=O)c2nnn(-c3nonc3N)c2CN(C)C2CCCCC2)cc1", "inhibition": "-15.7%"}, {"smiles": "CCn1c(=S)sc2c(=O)n(CC(=O)Nc3cccc(Br)c3)c(C)nc21", "inhibition": "-3.48%"}, {"smiles": "O=c1[nH]cccc1-c1nc2ccccc2n1Cc1ccc(Cl)cc1", "inhibition": "-29.9%"}, {"smiles": "Cn1cc(S(=O)(=O)Nc2ccc(Cl)cc2Cl)c(=O)n(C)c1=O", "inhibition": "-22.9%"}, {"smiles": "Cc1ccc(CNC(=O)CCS(=O)(=O)c2ccc3c(c2)CC(C)N3C(=O)C2CC2)o1", "note": "(configuration not stated)", "inhibition": "-9.9%"}, {"smiles": "COc1ccc2[nH]cc(/C=C(/C#N)S(=O)(=O)c3ccccc3)c2c1", "inhibition": "-24.4%"}, {"smiles": "Cc1ccc(CNS(=O)(=O)c2ccc3c(c2)N(C)CCO3)cc1", "inhibition": "-12.4%"}, {"smiles": "CCOc1ccccc1NC(=O)Cn1nnc(C(=O)NCc2cccs2)c1N", "inhibition": "72.7% (active)"}, {"smiles": "Cc1cccc(CN2CCC(n3nccc3NC(=O)c3ccccc3C)CC2)n1", "inhibition": "-34.2%"}, {"smiles": "Cc1ccc(-c2cn3cc([N+](=O)[O-])ccc3n2)cc1", "inhibition": "-2.85%"}, {"smiles": "COc1ccc(NC(=O)C(C)N2c3cccc4cccc(c34)S2(=O)=O)c(OC)c1", "note": "(configuration not stated)", "inhibition": "-5.03%"}, {"smiles": "Cc1ccc(C(=O)NCCc2nnc(SCC(=O)Nc3cccc(C(=O)O)c3)n2C)cc1", "inhibition": "-36.2%"}, {"smiles": "CCOC(=O)c1sc(/N=C/Nc2nc(C)c(C(=O)OCC)s2)nc1C", "inhibition": "6.72%"}, {"smiles": "COc1cccc(N(CC(=O)NC2CCCCCC2)S(=O)(=O)c2ccccc2)c1", "inhibition": "-3.24%"}, {"smiles": "CCCCCNC(=O)C1c2ccccc2Oc2ccccc21", "inhibition": "-20.8%"}, {"smiles": "N#Cc1ccc(C(=O)Nc2nc(-c3cccs3)c(C(=O)C(F)(F)F)s2)cc1", "inhibition": "16.3%"}, {"smiles": "Cc1c(CC(=O)NCC(=O)NCC(=O)O)c(=O)oc2cc3oc4c(c3cc12)CCCC4", "inhibition": "-28.3%"}, {"smiles": "Cc1ccc(/C=N/NC(=O)COc2ccccc2-c2ccccc2)cc1", "inhibition": "77.9% (active)"}, {"smiles": "Cn1cc(CCC(=O)NC2CC2)c2ccccc21", "inhibition": "-37%"}, {"smiles": "O=c1cc(-c2ccccc2)[nH]c2cc(F)ccc12", "inhibition": "73.5% (active)"}, {"smiles": "O=C(Nc1ccccc1C(=O)NCC1CCCO1)c1ccccc1F", "note": "(configuration not stated)", "inhibition": "-10.3%"}, {"smiles": "Nc1ccc(-c2nnc(-c3ccccc3)o2)cc1", "inhibition": "-131%"}, {"smiles": "CCN1CCCC1CNC(=O)c1cc2cc(OC)c(OC)cc2[nH]1", "note": "(configuration not stated)", "inhibition": "-5.17%"}, {"smiles": "COc1cccc(/C=N/Nc2ncc(C(F)(F)F)cc2Cl)c1O", "inhibition": "101% (active)"}, {"smiles": "COc1ccc(CNc2nccs2)cc1", "inhibition": "-8.32%"}, {"smiles": "Cc1cc(N/N=C\\c2ccc(Br)cc2)nc(-n2nc(C)cc2C)n1", "inhibition": "3.64%"}, {"smiles": "COc1ccc(OC)c(CCNC(=O)c2nn(C)c3c2CS(=O)(=O)c2ccccc2-3)c1", "inhibition": "-12.5%"}, {"smiles": "COc1cccc(/C=N/Nc2ccc(Cl)nn2)c1", "inhibition": "-91.5%"}, {"smiles": "O=C(CN1CCC(O)(c2cccc(C(F)(F)F)c2)CC1)NCCc1ccccc1", "inhibition": "-13%"}, {"smiles": "CC(NC(=O)c1cc2cc(Cl)ccc2oc1=N)c1ccccc1", "note": "(configuration not stated)", "inhibition": "-15.5%"}, {"smiles": "O=C(CCNC(=O)C1CCN(S(=O)(=O)c2ccccc2)CC1)NC1CC1", "inhibition": "-34.7%"}, {"smiles": "Cc1cc(=O)n2nc(N3CCC(C(=O)Nc4c(F)c(F)c(F)c(F)c4F)CC3)sc2n1", "inhibition": "13.4%"}, {"smiles": "CCOC(=O)CSC1=C(C#N)C(c2sccc2C)CC(=O)N1", "note": "(configuration not stated)", "inhibition": "63.2% (active)"}, {"smiles": "Cc1cccc(OCC(=O)Nc2ccc(NC(=O)c3ccco3)c(C)c2)c1", "inhibition": "-14.3%"}, {"smiles": "COc1cc(N=Cc2c(O)[nH]c3ccccc23)cc(OC)c1OC", "inhibition": "66.8% (active)"}, {"smiles": "COC(=O)CNC(=O)c1ccccc1F", "inhibition": "-16.9%"}, {"smiles": "COc1ccc(S(=O)(=O)N(CC(=O)N/N=C/c2ccc(C(=O)O)cc2)Cc2ccccc2)cc1OC", "inhibition": "5.79%"}, {"smiles": "COc1ccccc1C1C2=C(COC2=O)Nc2cc3c(cc21)OCO3", "note": "(configuration not stated)", "inhibition": "75.8% (active)"}, {"smiles": "COc1cccc(-c2cc(C(=O)N3CCN(c4ccccc4OC)CC3)no2)c1", "inhibition": "-15.2%"}, {"smiles": "COc1cccc(/C=N/Nc2cc(C)nc(-c3ccccc3O)n2)c1O", "inhibition": "-137%"}, {"smiles": "COc1cc(/C=N/NC(=O)c2ccc(N3CCCC3=O)cc2)ccc1O", "inhibition": "-6.57%"}, {"smiles": "O=C(NCc1cc(F)cc(C(F)(F)F)c1)C1CCC(=O)N(C2CCCC2)C1", "note": "(configuration not stated)", "inhibition": "11.8%"}, {"smiles": "CN(NC(=O)c1ccccc1F)c1nc(C(F)(F)F)nc2ccccc12", "inhibition": "68.7% (active)"}, {"smiles": "Cc1cc(Cl)c2oc(C(=O)N(C)C(C)c3ccccn3)c(C)c2c1", "note": "(configuration not stated)", "inhibition": "-79%"}, {"smiles": "NC(=O)c1ccc(Nc2ccc3nonc3c2[N+](=O)[O-])cc1", "inhibition": "-33%"}, {"smiles": "COc1ccc(N2CCN(S(=O)(=O)CCNC(=O)C34CC5CC(CC(C5)C3)C4)CC2)cc1", "inhibition": "-7.42%"}, {"smiles": "CC[C@]1(c2ccccc2OC)C(=O)N(C(=O)OC)N1C(=O)OC", "inhibition": "-7.14%"}, {"smiles": "Cc1ccc(O)c(NC(=O)c2cc(-c3ccco3)on2)c1", "inhibition": "-124%"}, {"smiles": "CC(C)c1ccc(NC(=O)Cn2ncc3ccccc32)cc1", "inhibition": "-106%"}, {"smiles": "O=C1CCC(C(=O)N2CCN(c3ccccc3Cl)CC2)CN1CC1CCCCC1", "note": "(configuration not stated)", "inhibition": "-15.8%"}, {"smiles": "CCOC(=O)C1CCN(C(=O)Cn2nc(C)c3c(C)n(-c4ccccc4)nc3c2=O)CC1", "inhibition": "-39.7%"}, {"smiles": "CN(c1cccc(NC(=O)c2ccc(CN3CCc4ccccc4C3)cc2)c1)S(C)(=O)=O", "inhibition": "-29.8%"}, {"smiles": "Cn1nccc1C(=O)NC1CCCc2c1cnn2-c1ccccc1F", "note": "(configuration not stated)", "inhibition": "-17%"}, {"smiles": "Cc1cccc(C(=O)NCCCN(C)CCCNC(=O)c2cccc(C)c2)c1", "inhibition": "-59.8%"}, {"smiles": "CCNC(=O)CCc1nc(-c2ccc(C)cc2)no1", "inhibition": "-43.2%"}, {"smiles": "CC(=O)c1ccc(Oc2cc(C)nc(-n3nc(C)cc3C)n2)cc1", "inhibition": "61.9% (active)"}, {"smiles": "COc1ccc(Nc2cc(C)nc(-n3nc(C)cc3C)n2)cc1", "inhibition": "75.5% (active)"}, {"smiles": "Cc1ccc(C(=O)N2CC(=O)Nc3ccc(F)cc3C2c2ccc(F)cc2)cc1", "note": "(configuration not stated)", "inhibition": "-4.39%"}, {"smiles": "Cc1ccc(O)c(CNc2nc3ccccc3[nH]2)c1", "inhibition": "-87.9%"}, {"smiles": "COc1ccccc1/C=N\\Nc1cc(C)nc(-n2nc(C)cc2C)n1", "inhibition": "-41.2%"}, {"smiles": "Cc1cc(Oc2ccc(Cl)cc2)nc(SCC(=O)c2ccccc2)n1", "inhibition": "-18.8%"}, {"smiles": "NS(=O)(=O)c1ccc(CCNS(=O)(=O)c2cccc3cccnc23)cc1", "inhibition": "-50.1%"}, {"smiles": "CCCCCCCCn1c2c(c(=N)c3c1CCC3)CCCC2", "inhibition": "72.8% (active)"}, {"smiles": "O=C(CSc1nc(C2CC2)nc2ccccc12)Nc1cccc(O)c1", "inhibition": "-13.5%"}, {"smiles": "O=C(NCc1ccccc1)C(c1ccccc1)N(C(=O)c1csnn1)c1ccc(F)cc1", "note": "(configuration not stated)", "inhibition": "-8.26%"}, {"smiles": "CC(=O)N1CC(=O)N(CC(=O)Nc2ccc(Br)cc2)C1=S", "inhibition": "-0.85%"}, {"smiles": "Nc1nc(SCC(=O)Nc2cc(C(F)(F)F)ccc2Cl)[nH]c(=O)c1NC(=O)c1ccco1", "inhibition": "-9.6%"}, {"smiles": "CCOCCCNc1c(CC)c(C)c(C#N)c2nc3ccccc3n12", "inhibition": "-21.6%"}, {"smiles": "CCOc1cc(C(=O)N2CCc3cc(OC)c(OC)cc3C2)ccc1OC(F)F", "inhibition": "73.9% (active)"}, {"smiles": "Cc1ccc(NC(=S)NCc2ccccc2Cl)c(C)c1", "inhibition": "-3.59%"}, {"smiles": "Cc1ccc2[nH]c(=O)c(CN(CCCN(C)C)C(=O)Nc3cccc(Cl)c3)cc2c1", "inhibition": "109% (active)"}, {"smiles": "CCC(=O)NC(Nc1nc2ccc(C)cc2s1)(C(=O)OC)C(F)(F)F", "note": "(configuration not stated)", "inhibition": "21.2%"}, {"smiles": "CCOC(=O)N1CCN(S(=O)(=O)c2ccc(-n3cnnn3)cc2)CC1", "inhibition": "-18.3%"}, {"smiles": "O=C(N/N=C/c1sc(N2CCCCC2)nc1-c1cccs1)c1cccnc1", "inhibition": "-30.2%"}, {"smiles": "COc1ccc(S(=O)(=O)Nc2ccc3c(c2)OCO3)cc1Cl", "inhibition": "-5.73%"}, {"smiles": "CN1CCN(C(=O)CCc2nc(-c3ccc(Cl)cc3)no2)CC1", "inhibition": "-29.1%"}, {"smiles": "Cn1c(=O)c2c(nc(NCCNC(=O)c3ccco3)n2Cc2ccccc2F)n(C)c1=O", "inhibition": "-15%"}, {"smiles": "COc1cc2c(cc1OC)CN(C(=O)c1cc(=O)c3ccccc3o1)CC2", "inhibition": "37.6%"}, {"smiles": "COc1ccc(C(=O)NN(C)c2nc(-c3ccccc3)cc(C)c2S(C)(=O)=O)cc1", "inhibition": "-7.27%"}, {"smiles": "Cc1csc(NC(=O)CSc2nnc(-c3cccnc3)o2)n1", "inhibition": "-90.3%"}, {"smiles": "COc1ccc(CS(=O)/C(Cl)=C(/Cl)C(=O)Nc2ccc(OC)nc2)cc1", "note": "(configuration not stated)", "inhibition": "100% (active)"}]}]}
